How the values were obtained:
Assay in all cases: PBM binding z-score (relative to random genomic background probes); higher = stronger binding; sequences stand for … in GC…GCGATTGACAGCGTAGAATGAAGG
[1] = test system: RARb homodimer (NR concentration 270 nM)
Procedure, shortened: (§1)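 Binding z-scores were set against random background probes. The data came from custom Agilent 4×180K protein-binding microarrays carrying double-stranded probes with 34-nt variable regions, incubated 1 h with ligand-free nuclear receptor dimers. Partner-specific antibodies detected binding, and scanned fluorescence was regression-normalized.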

[2] = test system: RARg:RXRa (NR concentration 270 nM, RXRa partner concentration 90 nM)
Procedure, shortened: as §1

[3] = test system: RARg homodimer (NR concentration 270 nM)
Procedure, shortened: as §1

[4] = test system: RXRa DBDmut IVT, anti-RXR (DBD mutation: RXRa K156A/R161A, NR concentration 90 nM)
Procedure, shortened: as §1

[5] = test system: RXRa homodimer (NR concentration 180 nM)
Procedure, shortened: as §1

[6] = test system: THRa:RXRa (NR concentration 90 nM, RXRa partner concentration 90 nM)
Procedure, shortened: as §1

[7] = test system: THRa homodimer (NR concentration 90 nM)
Procedure, shortened: as §1

[8] = test system: VDR homodimer (NR concentration 270 nM)
Procedure, shortened: as §1

Sequence	PBM binding z-score [1]	PBM binding z-score [2]	PBM binding z-score [3]	PBM binding z-score [4]	PBM binding z-score [5]	PBM binding z-score [6]	PBM binding z-score [7]	PBM binding z-score [8]
CAAACTAGGTCACGAAAGGTCAAAGTCGAATGAC	5.65	7.91	8.57	2.39	7.98	5.23	2.6	3.77
ACTAGCAGGCCAAGTTAGGGTCACTCAAACAAAG	3.53	4.02	2.89	-0.159	3.35	4.14	2.34	1.18
AGAACGTGGGCACGCTGAGTTGATAGCAGAGTAG	-0.561	-0.224	-0.0604	-0.279	-0.0635	-0.485	-0.747	-0.131
CCTATTAGTTGGCCATAAGGGCAACCGAAGCTCG	1.46	0.564	0.624	0.223	0.155	1.3	0.895	0.172
TCTTGTAGATCGACAGGAGGTTAAGAAAGATCGA	0.302	0.34	0.0753	0.223	0.86	0.713	-0.764	-0.181
CCTAGTTGGTCAGGAGGTCGCACACCGGATATGA	2.18	2.4	1.98	-0.149	1.86	1.66	0.99	1.59
AGAATGAGGTTATTAAGATCCGGGAATTGCGGTC	0.644	0.904	0.682	1.93	1.68	2.29	0.695	0.784
ATCTCTAGGTAAAAGTTCACTGAATCCCGAGGAT	3.15	3.04	2.99	0.997	3.02	2.01	0.473	2.79
TCTCGGAGGATACGAAGGTCAGAGCTTTCCAGAG	2.95	1.93	2.03	0.133	1.65	1.57	-0.156	0.224
TCTAGCAGGCCAGTGGGTCACTCAAGAGGTACGG	1.64	1.37	1.24	-0.186	1.18	0.549	-0.701	-0.424
CCTTACGGGTCACTGACAGTTTATAGCATTTGGA	3.2	5.31	4.77	2.11	5.48	2.74	0.505	1.42
TAGCCTAGGTCATGCGGTCCAGTATAGTGTCGGC	3.08	3.75	4.51	1.05	2.94	3	1.32	1.54
CAAACTAGGGCACGAAAGGTCAAAGTCGAATGAC	5.2	6.2	5.83	1.44	6.29	4.84	0.977	1.87
TCGAGTAGGTAAGTCGGGGCATTCAGCCAACATA	-0.0679	-0.527	-0.571	0.129	-0.331	0.543	-0.297	-0.05
CATACAGGGTCTGCTAGGCCAGAGTAGGGACGGC	-0.0672	-0.0355	0.276	-0.952	0.034	0.13	-0.32	-0.486
CGTGCTAGGTCATGGTCAGCTAATCTACAGTATG	3.2	3.97	4.74	1.87	2.75	3.12	1.2	0.319
TCATATAGGTAAATGCTAGGTGTAAGTCCGATCT	-0.036	0.43	0.124	1.47	0.608	0.0134	0.0913	0.144
GCTATTAATTGAAAGGGCAACCGAATGATTCTCG	1.96	0.91	1.26	0.65	0.421	0.301	-0.3	0.758
AGAATGAGGTTAAGAGCAGGGAAACAGAATACAT	0.878	2	1.27	0.729	2.46	2.19	0.347	0.0105
TAGCCTAGGTCATCGGCCAGTATACCACGCGAAC	2.9	4.27	4.72	1.02	3.08	2.76	1.11	0.802
ATAATGAGGTTAAGATCAGGGAAACAGAATACAT	0.864	2.47	1.96	1.16	2.68	2.74	1.02	0.406
CAAACTAGGTCAAGAGGTCAAGGTCCGCTTCCCG	5.98	7.92	7.98	2.28	8.06	4.25	3.13	3.74
CCTCGGAGGACAGAAGGTCTGAGCTGTCCGCTTT	-0.106	-0.159	0.14	-0.0896	-0.825	-0.0206	-0.537	-0.369
CAAACTAGGTCACAGAGGTCAAAATCCGTGCGTA	5.16	7.05	7.16	3.22	7.21	4.7	2.77	5.94
ACAGATAGGTGAGTGAAGGTAACTCAGCTGGACG	0.126	0.246	0.547	-0.347	0.347	1.65	-0.341	-0.149
GCTGCTAGCTCAACTGATGGTCAGCTAAAGCTCG	-0.699	-0.731	-0.78	-0.306	-0.88	-0.877	-1.48	-1.04

Source: the supplement of paper PMC6555819
